High-throughput results: PubChem BioAssay, several laboratories
Platelet DG rel = platelet dense granule release activity. human platelet-rich plasma, SFLLRN dense granule ATP release, luminescence. inhibition, %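 (compounds screened at 7.5 µM in platelet-rich plasma)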. 300,000 tested, 0.22% active. AID 1663;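 active = mean replicate score, as percent of positive control, at or above 50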
SENP8 block-1 = SENP8 (human) protease inhibition | Q96LD8 | recombinant SENP8, Nedd8 substrate fluorescence | inhibition, % at 20 µM | 360,000 tested, 0.64% active; in the data active = inhibition mostly above about 40%, no sharp cut-off; inactive = mostly below about 27%
Target sequence (Q96LD8 whole entry, looked up): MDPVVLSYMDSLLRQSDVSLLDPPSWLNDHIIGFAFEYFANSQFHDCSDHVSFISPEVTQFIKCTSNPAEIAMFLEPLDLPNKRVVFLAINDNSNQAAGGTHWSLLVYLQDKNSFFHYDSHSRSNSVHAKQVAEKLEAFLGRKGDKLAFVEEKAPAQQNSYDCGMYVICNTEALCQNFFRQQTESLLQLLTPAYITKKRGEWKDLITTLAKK
HSP90 refold inh = blocks HSP90-mediated luciferase refolding in reticulocyte lysate | Rabbit reticulocyte lysate, luciferase refolding luminescence, 3 h | inhibition, % at 5.6 µM | 290,000 tested, 0.91% active;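 active = inhibition above the screen-wide mean plus 3 SD, computed separately per campaign, cut at about 16% in these data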;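 note: inhibitors lower the luminescence because luciferase stays unfolded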
SENP8 block-2 = SENP8 protease inhibition; Q96LD8; purified SENP8, Z-RLRGG-aminoluciferin cleavage, luminescence; inhibition, % at 10 µM; 330,000 tested, 1.2% active; AID 2540; in the data active = inhibition above about 50%
SENP6 block = inhibitors of human SENP6 protease; inhibition, % at 10 µM; AID 2599; 330,000 tested, 1.8% active; Q9GZR1; Recombinant SENP6 catalytic domain, aminoluciferin luminescence;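 active = inhibition above about 50% at the single tested dose, limit read from the data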
SENP7 block = SENP7 protease inhibition | Q9BQF6 | recombinant SENP7, Z-RLRGG-aminoluciferin luminescence, 40 min | inhibition, % at 5 µM | 330,000 tested, 1.5% active | AID 434973;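 active = inhibition above about 50% at the single test dose, limit read from the data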
Target sequence (Q9BQF6 706-1050 limits assumed): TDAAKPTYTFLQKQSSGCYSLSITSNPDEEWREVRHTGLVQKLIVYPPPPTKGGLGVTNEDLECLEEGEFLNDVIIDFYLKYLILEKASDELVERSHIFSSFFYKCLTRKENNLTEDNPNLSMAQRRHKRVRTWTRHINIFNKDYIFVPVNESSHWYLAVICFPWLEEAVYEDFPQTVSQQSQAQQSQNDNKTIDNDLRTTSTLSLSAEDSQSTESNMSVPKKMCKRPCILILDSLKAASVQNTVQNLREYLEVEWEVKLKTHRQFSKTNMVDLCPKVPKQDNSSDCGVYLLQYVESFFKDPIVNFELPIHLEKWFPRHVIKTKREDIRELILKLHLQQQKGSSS
SENP8 confirm = confirmation of human SENP8 protease inhibitors. AID 488912. 6,200 tested, 40% active. Recombinant SENP8, Z-RLRGG-aminoluciferin luminescence, 60 min. inhibition, % at 12.5 µM. shares compounds with SENP7 block;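 active = mean inhibition across replicates above about 50%, limit read from the data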
SENP6 confirm = confirmation of human SENP6 protease inhibitors. shares compounds with SENP7 block. recombinant SENP6, Z-RLRGG-aminoluciferin luminescence. inhibition, % at 12.5 µM. 6,200 tested, 58% active. AID 488915
SENP7 conf = confirmation of human SENP7 protease inhibitors. shares compounds with SENP7 block. recombinant SENP7, Z-RLRGG-aminoluciferin luminescence, 40 min. inhibition, % at 12.5 µM. 6,200 tested, 69% active
Casp3 select = selectivity test for SENP inhibitors: human caspase-3 inhibition | purified caspase-3, Z-DEVD-aminoluciferin luminescence, 60 min | AID 488918 | inhibition, % at 12.5 µM | 6,200 tested, 60% active | shares compounds with SENP7 block;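 active = mean inhibition above about 50%, limit read from the data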
Luc interf = luminescence interference (SENP counter-screen) | shares compounds with SENP7 block | AID 488919 | Pre-incubated SENP8/Z-RLRGG-aminoluciferin, luciferase luminescence interference | 6,200 tested, 39% active | inhibition, % at 12.5 µM;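 active = mean inhibition above about 50% when retested at one dose, limit read from the data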
Each line names hits and unclear results; the compound was inactive in the other large screens (follow-up assays come after a bar, where shown). Hits are enriched below; roughly 2.8% of the tested compounds scored in any of these assays.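 Rule for the calls, unless noted: active = mean inhibition above about 50% in the one-dose retest (limit read from the data); inactive = the rest.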

COC(=O)c1ccc(-c2ccc(Cl)cc2)nc1C	SENP8 block-2 58, SENP6 block 76, SENP7 block 76 | SENP8 confirm inactive | SENP6 confirm 64 | SENP7 conf 90 | Casp3 select 52 | Luc interf inactive
c1ccc(C[C@H]2COc3c4ccccc4nn32)cc1	none (no result: Platelet DG rel, HSP90 refold inh, SENP8 block-2, SENP6 block, SENP7 block)
Cc1ccccc1OCC(O)Cn1c(=N)n(Cc2ccccc2)c2ccccc21 (stereo not given)	SENP7 block 51 | SENP8 confirm inactive | SENP6 confirm inactive | SENP7 conf inactive | Casp3 select inactive | Luc interf inactive
COC(=O)c1ccc(CNC(=O)c2ccc(OC)c(S(=O)(=O)NC3CCCC3)c2)cc1	none (no result: Platelet DG rel, HSP90 refold inh)
O=C(NCCOc1ccccc1)c1ncn[nH]1	none
COC(=O)[C@]1(C)N[C@H](CN(C)C(=O)c2ccc(F)cc2)[C@@H]2C(=O)N(Cc3ccccc3)C(=O)[C@@H]21	none (no result: Platelet DG rel, HSP90 refold inh)
Cc1cc(=O)oc2cc(OCC(=O)NCCc3c[nH]c4ccc(F)cc34)ccc12	none
COc1ccc(NC(=O)COC(=O)C2CCN(S(=O)(=O)c3cccs3)CC2)cc1OC	none (no result: Platelet DG rel, HSP90 refold inh)
Cc1ccc2c(c1)NC(=O)c1cccnc1N2	SENP6 block 52.3 | SENP8 confirm inactive | SENP6 confirm inactive | SENP7 conf 65.1 | Casp3 select 63.1 | Luc interf inactive
COc1ccc2c(c1OC)C(=O)OC2Nc1nc(-c2cc3cc([N+](=O)[O-])ccc3oc2=O)cs1 (stereo not given)	SENP8 block-2 52, SENP6 block 60, SENP7 block 65 | SENP8 confirm inactive | SENP6 confirm inactive | SENP7 conf inactive | Casp3 select inactive | Luc interf inactive
O=C(/C=C/c1ccccc1)Nc1cccnc1	SENP8 block-2 51, SENP6 block 66, SENP7 block 76 | SENP8 confirm inactive | SENP6 confirm 57 | SENP7 conf 90 | Casp3 select 84 | Luc interf 72
Cc1[nH]n(C(N)=S)c(=O)c1N=Nc1cccc([N+](=O)[O-])c1C	SENP8 block-2 88, SENP6 block 96, SENP7 block 71 | SENP8 confirm 96 | SENP6 confirm 95 | SENP7 conf 102 | Casp3 select 92 | Luc interf 88
COC(=O)c1c(N)n(CCCN2CCOCC2)c2nc3ccccc3nc12	none
CSc1nc2sc3c(c2c(=O)n1C)CCC(C)C3 (stereo not given)	SENP6 block 63, SENP7 block 50 | SENP8 confirm inactive | SENP6 confirm inactive | SENP7 conf inactive | Casp3 select inactive | Luc interf inactive
Fc1ccccc1CNc1ncnc2sccc12	SENP6 block 87 | SENP8 confirm inactive | SENP6 confirm inactive | SENP7 conf inactive | Casp3 select inactive | Luc interf inactive
Cc1cnc(C(=O)Nc2ccc(F)cc2)cn1	SENP6 block 60.9, SENP7 block 58.3 | SENP8 confirm inactive | SENP6 confirm inactive | SENP7 conf 73.6 | Casp3 select 81.2 | Luc interf inactive
COc1ccc(C)c2sc(=NC(=O)c3ccccc3)n(C)c12	SENP7 block 99 | SENP8 confirm inactive | SENP6 confirm 78 | SENP7 conf 85 | Casp3 select 90 | Luc interf inactive
CCCn1c(/C=C/c2ccccc2)nc2ccccc21	SENP8 block-2 62.5, SENP6 block 72.0, SENP7 block 70.3 | SENP8 confirm 85.9 | SENP6 confirm 84.5 | SENP7 conf 94.9 | Casp3 select 74.7 | Luc interf 80.9
N/C(=N\OC(=O)c1cc(Cl)ccc1Cl)c1cccnc1	none
CC1CCN(c2ccc(NC(=O)c3ccc(Br)o3)cc2)CC1	SENP8 block-2 56, SENP6 block 81, SENP7 block 88 | SENP8 confirm inactive | SENP6 confirm inactive | SENP7 conf inactive | Casp3 select inactive | Luc interf inactive
CCOC(=O)C1(Cc2cccc(F)c2)CCN(C(=O)Cn2cnnn2)CC1	none
CC(=O)Oc1ccc(-c2nc(-c3cccnc3)no2)cc1	Platelet DG rel 79.2, SENP8 block-2 97.5, SENP6 block 96.4, SENP7 block 99.5 | SENP8 confirm 97.2 | SENP6 confirm 99.2 | SENP7 conf 102.6 | Casp3 select 98.3 | Luc interf inactive
Cc1ccc2nc(N3C(=O)C(O)=C(C(=O)c4ccco4)C3c3cccs3)sc2c1 (stereo not given)	SENP8 block-2 53, SENP6 block 74 | SENP8 confirm inactive | SENP6 confirm inactive | SENP7 conf inactive | Casp3 select inactive | Luc interf inactive
O=C(CSc1ccccn1)N/N=C/c1ccccc1[N+](=O)[O-]	none
O=C1CSC(c2ccc([N+](=O)[O-])cc2)N1c1ccccc1 (stereo not given)	none
Cc1ccc(SCc2nc3ccccc3[nH]2)cc1	SENP6 block 57 | SENP8 confirm 51 | SENP6 confirm inactive | SENP7 conf 76 | Casp3 select 64 | Luc interf 56
CCOC(=O)c1sc(NC(=O)c2cccs2)cc1C	SENP8 block-2 66.2, SENP6 block 82.9, SENP7 block 90.6 | SENP8 confirm inactive | SENP6 confirm 75.2 | SENP7 conf 97.8 | Casp3 select 80.8 | Luc interf inactive
O=C(Nc1nc(-c2ccc(Cl)cc2)cs1)C1=COCCO1	none (no result: HSP90 refold inh)
CC(C)c1nnc(NC(=O)CC(=O)Nc2ccccc2C(=O)O)s1	SENP8 block-2 71, SENP6 block 81, SENP7 block 78 | SENP8 confirm 87 | SENP6 confirm 87 | SENP7 conf 98 | Casp3 select 94 | Luc interf 86
c1ccc(N2CC3CCc4ccccc4C3=N2)cc1 (stereo not given)	SENP6 block 57, SENP7 block 59 | SENP8 confirm inactive | SENP6 confirm 51 | SENP7 conf 72 | Casp3 select inactive | Luc interf inactive
O=C1/C(=C\c2ccco2)SC(=S)N1c1ccccc1	none
Cc1csc(=O)n1CC(=O)OCC(=O)Nc1cc(Cl)ccc1[N+](=O)[O-]	none
NC(=S)N/N=C1\CCOc2ccc(F)cc21	none
COC/C=C/C1=CC2=CC(=O)C(C)(OC(=O)c3cnc4ccccc4n3)C(=O)C2=CN1Cc1ccc(OC)cc1 (stereo not given)	none (no result: HSP90 refold inh)
S=C(NCc1ccccc1)Nc1cccc2ccccc12	none
C=CCn1c(-c2cnn(-c3ccccc3)c2N)n[nH]c1=S	none
Cc1ccc(O)c(NC(=O)c2cc(C)no2)c1	none
Cn1cc(C(=O)O)c(-c2ccc3c(c2)OCCCO3)n1	none
CSc1nccc(N/N=C/c2ccccc2)n1	SENP8 block-2 53, SENP6 block 64, SENP7 block 74 | SENP8 confirm inactive | SENP6 confirm inactive | SENP7 conf 81 | Casp3 select 69 | Luc interf inactive
